The record followed here is PubChem BioAssay (EPA / NIEHS).

Each structure is given as a SMILES string. Active and inactive are the calls of the source. How the source made its calls: active means hit-call score of the fitted dose curve at least 0.9, where 1 is the maximum; inactive means score below 0.9.

The assay in a line: ATG_NF_kB_CIS: Attagene CIS-FACTORIAL HepG2 Assay for human Nuclear Factor Kappa B (NF-kB) (AID 2282991). The following applies: HepG2 Attagene cis-factorial NF-kB reporter mRNA; actives raise or lower the signal. The gist of the method:
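Measures mRNA induction of an NF-kB-responsive cis-element reporter in HepG2 cells transfected with multiple reporter units, sampled 24 h post-dosing; quantified by fluorescence after RT-PCR and capillary electrophoresis, fitted for activation or inhibition against DMSO.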
Turning to `CN(C)c1ccc(O)c2c1C[C@H]1C[C@H]3[C@H](N(C)C)C(=O)C(C(N)=O)=C(O)[C@@]3(O)C(=O)C1=C2O`, the result was inactive. Turning to `CC(C)(Oc1ccc(CCNC(=O)c2ccc(Cl)cc2)cc1)C(=O)O`, the outcome was inactive. Turning to `CC(O)C(C)O` (configuration not stated), the result was inactive.

Consider `C=CCOc1nc(OCC=C)nc(OCC=C)n1`, for which the molecule was classed as inactive. Consider `CCOC(=O)c1ccccc1OC`, for which the molecule was called inactive. On the same count and under the same terms, the entry for `C=CC[N+](C)(C)CC=C` is “inactive”. Regarding `CC(C)(C)C(=O)c1ccccc1`, the molecule was called inactive. On the same count and under the same terms, the entry for `OCCOc1cccc(OCCO)c1` is “inactive”; for `CC1=CC(=O)NS(=O)(=O)O1` it is “inactive”; for `Cc1ccc(C(=O)O)o1` it is “inactive”.

For the molecule `C#C[C@]1(O)CC[C@H]2[C@@H]3CCC4=Cc5oncc5C[C@]4(C)[C@H]3CC[C@@]21C`, the result was inactive. On to `CC1CCC(C(C)CS)CC1S` (configuration not stated), for which the call was inactive. In the case of `O=[N+]([O-])c1ccc(C=Cc2ccc([N+](=O)[O-])cc2S(=O)(=O)O)c(S(=O)(=O)O)c1`, the molecule was classed as inactive.

With `Cc1c(N(C)C)c(=O)n(-c2ccccc2)n1C`, the molecule was called inactive. Still for that read-out and setting: the entry for `COCCOCCOCCOCCOCCO` is “inactive”; for `O=C1NC(=O)c2ccccc21` it is “inactive”. Same read-out and setting: the entry for `O=c1oc(=O)c2cc3c(=O)oc(=O)c3cc12` is “inactive”; for `Nc1cc(N)cc(C(=O)O)c1` it is “inactive”. As usually defined, the AC50 is the concentration giving half of the maximal activity seen. With `C=CC(=O)OCCOCCOCC`, the concentration at half-maximal activity (AC50) was 9.52 µM (active). On to `CCCCCCCCCCCCOCCO`, for which the molecule was classed as inactive. Turning to `CC(=O)O[C@]1(C(C)=O)CC[C@H]2[C@@H]3C[C@H](C)C4=CC(=O)CC[C@]4(C)[C@H]3CC[C@@]21C`, the AC50 was 20 µM (active). On to `O=C(O)C[C@H](O)C[C@H](O)/C=C/c1c(C2CC2)nc2ccccc2c1-c1ccc(F)cc1`, for which the AC50 was 2.68 µM (active).
